Test results reported in the supplement of paper PMC6555819.

Tests used:
Experiment in all cases: PBM binding z-score (relative to random genomic background probes); higher = stronger binding; sequences stand for … in GC…GCGATTGACAGCGTAGAATGAAGG
[1] = test system: PPARg:RXRa DBDmut IVT, anti-RXR (DBD mutation: RXRa K156A/R161A, NR concentration 270 nM, RXRa partner concentration 90 nM)
In short: (§1)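 For binding z-scores, the reference was random background probes on custom Agilent 4×180K protein-binding microarrays. These arrays were incubated 1 h with ligand-free nuclear receptor dimers in PBS pH 7.4, 2% milk, 0.02% Triton X-100, 1 mM DTT, 0.2 mg/mL BSA and 0.4 mg/ml salmon testes DNA. Fluorescence was scanned after antibody detection of each partner (one per run) and regression-normalized.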

[2] = test system: PPARg:RXRa IVT, anti-PPARg (NR concentration 270 nM, RXRa partner concentration 90 nM)
In short: as §1

[3] = test system: PPARg DBDmut:RXRa IVT, anti-PPARg (DBD mutation: PPARg1 K132A/R137A, NR concentration 270 nM, RXRa partner concentration 90 nM)
In short: as §1

[4] = test system: PPARg DBDmut IVT, anti-PPARg (DBD mutation: PPARg1 K132A/R137A, NR concentration 270 nM)
In short: as §1

[5] = test system: PPARg homodimer (NR concentration 180 nM)
In short: as §1

[6] = test system: PXR:RXRa (NR concentration 270 nM, RXRa partner concentration 90 nM)
In short: as §1

[7] = test system: PXR homodimer (NR concentration 270 nM)
In short: as §1

[8] = test system: RARa:RXR (NR concentration 270 nM, RXRa partner concentration 90 nM)
In short: as §1

[9] = test system: RARa homodimer (NR concentration 270 nM)
In short: as §1

[10] = test system: RARb:RXRa (NR concentration 270 nM, RXRa partner concentration 90 nM)
In short: as §1

[11] = test system: RARb homodimer (NR concentration 270 nM)
In short: as §1

[12] = test system: RARg:RXRa (NR concentration 270 nM, RXRa partner concentration 90 nM)
In short: as §1

[13] = test system: RARg homodimer (NR concentration 270 nM)
In short: as §1

[14] = test system: RXRa DBDmut IVT, anti-RXR (DBD mutation: RXRa K156A/R161A, NR concentration 90 nM)
In short: as §1

[15] = test system: RXRa homodimer (NR concentration 180 nM)
In short: as §1

[16] = test system: THRa:RXRa (NR concentration 90 nM, RXRa partner concentration 90 nM)
In short: as §1

[17] = test system: THRa homodimer (NR concentration 90 nM)
In short: as §1

[18] = test system: VDR homodimer (NR concentration 270 nM)
In short: as §1

| Sequence | PBM binding z-score [1] | PBM binding z-score [2] | PBM binding z-score [3] | PBM binding z-score [4] | PBM binding z-score [5] | PBM binding z-score [6] | PBM binding z-score [7] | PBM binding z-score [8] | PBM binding z-score [9] | PBM binding z-score [10] | PBM binding z-score [11] | PBM binding z-score [12] | PBM binding z-score [13] | PBM binding z-score [14] | PBM binding z-score [15] | PBM binding z-score [16] | PBM binding z-score [17] | PBM binding z-score [18] |
| --- | --- | --- | --- | --- | --- | --- | --- | --- | --- | --- | --- | --- | --- | --- | --- | --- | --- | --- |
| TTACCAAGGTGAAAGGTCGTTTATGCACGCCTTG | 2.69 | 4.38 | 1.05 | 0.279 | 1.68 | 3.9 | 0.719 | 5.53 | 0.296 | 2.75 | 2.24 | 3.89 | 1.62 | 1.14 | 5.38 | 3.17 | 0.854 | 2.03 |
| CTGGAAAGGTCGGTTGAGGTGAGTATACGGATAA | -0.117 | 0.957 | -0.556 | 0.0614 | 0.799 | 3.21 | -0.0647 | 2.05 | 0.351 | 2.89 | 2.18 | 2.53 | 2.93 | 1.05 | 2.18 | 4.88 | 1.56 | 0.437 |
| CAAACTAGGTCAAGGTCAAAATCGGTTTGTGCCA | 8.64 | 9.04 | 2.23 | 3.4 | 2.8 | 4.7 | 1.74 | 4.78 | 1.1 | 5.1 | 4.77 | 5.74 | 6.36 | 2.64 | 5.55 | 4.32 | 3.13 | 3.88 |
| ATATCTAGGTAAAGTTCAGTGAAAGATCGATAGA | 6.18 | 5.91 | 1.87 | 1.59 | 1.46 | 1.95 | 1.41 | 1.52 | 1.3 | 2.74 | 2.45 | 2.04 | 2.43 | 1.6 | 1.53 | 1.33 | 0.34 | 1.78 |
| TCTAGTAGGCCAGAGGGTCACTCAAGAGGTACGG | 3.6 | 4 | -0.235 | 0.392 | 0.62 | 1.76 | -0.532 | 2.51 | -0.0158 | 2.37 | 2.95 | 2.83 | 2.16 | 0.571 | 2.75 | 1.74 | 0.0135 | 0.631 |
| TATACAGGGTCAAAGACCAGAGTACGAATGTCGA | 2.05 | 4.19 | 1.75 | 1.67 | 1.9 | 3.65 | 0.419 | 4.04 | 0.668 | 4.25 | 2.94 | 5.15 | 4.53 | 2.82 | 5.89 | 3.2 | 0.651 | 2.81 |
| CGAACTAGGTCAATGACAGGACAGTGAATAGTAA | 8.25 | 7.96 | 1.69 | 1.41 | 1.62 | 1.12 | -0.0371 | 1.75 | 0.354 | 3.64 | 2.71 | 4.32 | 4.46 | 1.49 | 2.17 | 2.62 | 0.35 | 0.409 |
| ACAGACAGGTGATGAAGGTAAATCAGGCTATCAT | -0.0404 | 0.544 | 0.329 | 0.144 | 0.185 | -0.214 | -0.0702 | 0.248 | 0.26 | 0.21 | 0.0548 | 0.28 | 0.373 | -0.384 | 0.316 | 0.885 | -0.061 | -0.34 |
| TCGAGTAGGTTAGTCGGGGCTTTCAGCCAACATA | 1.86 | 0.952 | -1.71 | -1.29 | -0.983 | -0.467 | -0.898 | -0.14 | -1.19 | 0.0518 | -0.364 | -0.483 | -0.728 | 0.169 | -0.346 | 1.11 | -0.892 | -0.862 |
| CGAACGAGGGCATAAGTTGATAGCAAATGCCGAT | 2.66 | 1.67 | -0.0137 | -0.0553 | 0.0801 | 0.19 | 0.226 | 0.129 | -0.269 | 1.58 | 0.864 | 1.23 | 1.25 | 2.53 | 0.665 | 0.587 | -0.473 | 1.04 |
| CAAACTAGGTCAGGAGGTCAAAGTCCGCTTCCCG | 7.85 | 8.07 | 2.42 | 1.18 | 6 | 5.16 | 2.29 | 6.31 | 1.8 | 4.92 | 5.3 | 6.99 | 5.98 | 2.11 | 5.81 | 3.97 | 2.52 | 3.61 |
| CCTATTAATTGACCATAAGGGCAACCGAAGCTCG | 0.352 | 0.562 | 0.908 | 0.978 | 2.66 | 0.673 | 1.92 | 1.11 | 3.76 | 1.42 | 1.91 | 0.926 | 1.1 | 0.931 | 0.841 | 1.63 | 1.81 | 1.85 |
| TCAGCCAGGTGAAGGTAACTCAGGTACGCAGTCG | 1.65 | 1.33 | -0.394 | -0.849 | -0.828 | -0.0147 | -0.594 | 0.481 | -0.526 | 0.673 | 0.236 | 0.119 | -0.0268 | 0.397 | 0.607 | 1.8 | 0.391 | -0.347 |
| ACTTACAGGTCAACGAGGTTATAGCACGCGTATA | 4.4 | 4.7 | 1.92 | 1.44 | 2.53 | 5.25 | 5.38 | 4.94 | 1.81 | 4.52 | 4.19 | 5.93 | 5.75 | 2.76 | 5.89 | 4.02 | 1.8 | 4.27 |
| TCTAGTTGGTTAAAGGTCACACACTCGAAATGCG | 3.15 | 5.25 | 1.74 | 2.83 | 4.61 | 5.24 | 1.86 | 6.06 | 4.25 | 4.77 | 5.19 | 6.13 | 5.53 | 2.21 | 6.72 | 4.02 | 2.69 | 2.78 |
